Our source for the sensor-assay potency score (higher = more potent) values is the OligoGym collection.
Also: reference of the scale not given here.

For one assay, the target named is EIF1. The assay is described as follows: pooled miR-30 sensor sort-seq; sequence = guide strand. The note with it: shRNA.
For the sequence TAGTAAGGGTCTTCCTGCCGTT, the sensor-assay potency score (higher = more potent) was -0.658.

Sequence AAACTTTTTCTTAAACGCCTTC had a sensor-assay potency score (higher = more potent) of -0.311.

Regarding TTGGACAGTAGTAAGGGTCTTC, the sensor-assay potency score (higher = more potent) is 0.328.

For TCTTTTTATCGTAATCATCAGC, the sensor-assay potency score (higher = more potent) was -0.92.

The sequence TCAATTACAGTACCATTGCAGG showed a sensor-assay potency score (higher = more potent) of -1.4.

Consider TTGCAGGCAAACTTTTTCTTAA, for which the sensor-assay potency score (higher = more potent) was -0.992.

For AATTACTTCTCCATATTCCGGA, the sensor-assay potency score (higher = more potent) amounted to 0.541.

A further assay concerns the target EIF2B2. Described as above. To be noted: shRNA.
TGACTCTTGACATAACGGCAAA registered a sensor-assay potency score (higher = more potent) of -1.53.

In turn, TTATGTTTAACACACTACTGAA had a sensor-assay potency score (higher = more potent) of -0.666.

In the case of TTGACTCTTGACATAACGGCAA, the sensor-assay potency score (higher = more potent) is -0.00739.

Turning to TATGAAATGAGTCTTCTTCATT, the sensor-assay potency score (higher = more potent) is -1.13.

Sequence TAATCTTGAGCACTCTCCGCAC had a sensor-assay potency score (higher = more potent) of -0.531.

In turn, ATCCTCTCTGACAACTCCGAGC had a sensor-assay potency score (higher = more potent) of -1.34.

For TCTCTGACAACTCCGAGCCCTT, the sensor-assay potency score (higher = more potent) is -1.5.

For the sequence ATAATCTTGAGCACTCTCCGCA, the sensor-assay potency score (higher = more potent) was found to be 0.402.

With TATGTTTAACACACTACTGAAC, the sensor-assay potency score (higher = more potent) was -1.15.

On to TAACACACTACTGAACCAGAAA, for which the sensor-assay potency score (higher = more potent) is -0.956.

For the sequence TTTAACACACTACTGAACCAGA, the sensor-assay potency score (higher = more potent) was -0.372.

Consider TAGAGTTCACTCATCAGGCGGT, for which the sensor-assay potency score (higher = more potent) came out at 0.258.

For another assay, the target named is EIF3K. Described as above. The note with it: shRNA.
In the case of TACCCTTGAGCAACTTGCCCAC, the sensor-assay potency score (higher = more potent) is -0.487.

In turn, TATTTGCTCATCCACACCTTTA displayed a sensor-assay potency score (higher = more potent) of -1.23.

In the case of TACAGATGAAGATCTGCCCCGA, the sensor-assay potency score (higher = more potent) was 0.0464.

TTGATGTGCCTGGTCGATCATG gave a sensor-assay potency score (higher = more potent) of -1.46.

Sequence TGATGCTGGACACACTGTCAAA came in with a sensor-assay potency score (higher = more potent) of -1.61.

In the case of TTCTCCACAATGTTCTTGGGTT, the sensor-assay potency score (higher = more potent) is -0.486.

As for TATACCTTCCAAGAGGTCCATG, the sensor-assay potency score (higher = more potent) is -1.12.

As for TTCTTGATGTGCCTGGTCGATC, the sensor-assay potency score (higher = more potent) was -1.05.

The sequence TTGCACAGGGTGAAGTCTGTGT returned a sensor-assay potency score (higher = more potent) of -0.115.

Regarding TTGGCTACAGATGAAGATCTGC, the sensor-assay potency score (higher = more potent) was 0.0721.

As for TAAACTTTCGGACAGAGTCTTC, the sensor-assay potency score (higher = more potent) was -0.691.

On to ATCTTCTCCACAATGTTCTTGG, for which the sensor-assay potency score (higher = more potent) was -0.584.

The target of another assay is EIF3M. The description is as above. The note with it: shRNA.
In turn, ATCTTCTTCACTGATGTCGATG gave a sensor-assay potency score (higher = more potent) of -1.42.

As for TTCAACATCTTTATCATCCTCC, the sensor-assay potency score (higher = more potent) is 0.759.

For the sequence TGAAGCAGCATCACTCTTCTTA, the sensor-assay potency score (higher = more potent) is 0.0165.

As to AACATCATCAGCTCCAATCTGA, the sensor-assay potency score (higher = more potent) is 0.0943.

Turning to TTGTCCTCTGTGTAACTTCCGA, the sensor-assay potency score (higher = more potent) was -0.798.

Sequence TTGCTTAACAACTGCAGTCTCA yielded a sensor-assay potency score (higher = more potent) of -0.8.

On to AACATCTTTATCATCCTCCTTC, for which the sensor-assay potency score (higher = more potent) is 0.329.

Sequence TTTTCTAACTTGATCCAGCTCA gave a sensor-assay potency score (higher = more potent) of -0.0518.

With TACAGGAGTATTCTTATCCATC, the sensor-assay potency score (higher = more potent) was -1.23.
